We go through 30 compounds from PubChem BioAssay (NCI).

This is part of a sample that, as a whole, favours compounds with a hit. Of some 83,000 tested, about 20% had one in any assay.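 Compound tested at a single concentration for 48 hours in 96-well plates; a percent growth value below 10 was scored as active.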 A number with no mark means an inactive call. The source made the active and inactive calls.

The test system of the assay is 786-0 renal. Briefly: NCI-60 one-dose screen, 48 h (100 = growth as untreated, 0 = no growth, -100 = all killed). The following applies: 10 µM unless noted.
In the case of `CCCCCCNc1cc(C)nc2ccc(OC)cc12`, the growth was 68.9%. `Cc1ccc(C)c2c1C(=O)OC2=O`: the growth was 101%. As for `CCN(CC)CCCNC(=O)c1ccc(N)cc1O`, the growth is 105%. With `O=[N+]([O-])c1ccc(-c2cc3c(Nc4ccc(OCc5cccc(Cl)c5)c(Cl)c4)ncnc3s2)cc1`, the growth is 88.3%. Turning to `COC(=O)Nc1nc2ccc(C(=O)C3CC3)cc2[nH]1`, the growth is 29.2%. In the case of `CCOC(=O)C(O)C(O)(c1ccccc1)c1ccccc1` (stereo not given) it was 102%; in that of `N#Cc1cnn2c(-c3ccc(Cl)cc3)nc(NC3CC3)nc12`, 89.8%. Take `CN(CCC(=O)/C(=C\c1ccccc1)c1ccc(Cl)cc1)Cc1ccccc1`: the growth was -64.5% (active). In the case of `O=C(NCOC(O)C(Cl)(Cl)Cl)NCOC(O)C(Cl)(Cl)Cl` (stereo not given) it was 99.2%; in that of `Cc1nn(-c2ccccc2)c2c1C(c1ccc([N+](=O)[O-])cc1)C(C#N)=C(N)O2` (stereo not given), 102%. On to `O=[N+]([O-])c1ccccc1C(O)Cc1ccc2ccccc2n1` (stereo not given), for which the growth is 104%. As for `N#Cc1cnn2c(-c3ccc(Cl)cc3)nc(NCCc3ccccc3)nc12`, the growth is 92.5%.

`CCOC(=O)C(=CNc1ccccc1[N+](=O)[O-])C(=O)OCC`: the growth was 97.2%. In the case of `Cc1ccc(NSc2ccccc2[N+](=O)[O-])cc1`, the growth is 40.2%. For `CN(C)CCC(O)(Cc1ccccc1)c1ccccc1` (stereo not given), the growth is 105%. As for `CCOc1cc(N)ccc1C(=O)NCCCN(CC)CC`, the growth was 100%. For the compound `COc1ccc(-c2nnc(SCC(=O)NC3=NN=C(c4ccccc4)CS3)o2)cc1`, the growth was 101%. As for `CCCCCCCCN(CCCCCCCC)C(=N)c1ccnc2ccccc12`, the growth is -100% (active). As for `COc1cc(-c2ccc(N=Nc3c(O)c(C(=O)Nc4ccccc4OC)cc4ccccc34)c(OC)c2)ccc1N=Nc1c(O)c(C(=O)Nc2ccccc2OC)cc2ccccc12`, the growth is 87.2%. `O=C1c2ccccc2C2(c3ccc(O)cc3)c3ccccc3Oc3cccc1c32` (stereo not given): the growth is 40.6%. With `Cc1c(Cl)cccc1NS(=O)(=O)c1ccccc1`, the growth is 106%. On to `CN(C)c1cnccn1`, for which the growth was 98.3%. For the compound `Nc1ccc(-c2cc3c(Nc4ccc(OCc5cccc(F)c5)c(Cl)c4)ncnc3s2)cc1`, the growth was 37.2%. `O=[N+]([O-])c1ccc(-c2cc3c(Nc4ccc(Cl)c(C(F)(F)F)c4)ncnc3s2)cc1`: the growth was 19.2%.

With `O=[N+]([O-])c1ccc(-c2cc3c(Nc4ccc(Sc5nc6ccccc6s5)c(Cl)c4)ncnc3s2)cc1`, the growth was 61.6%.

As to `CCOC(=O)N1CCc2c(sc3c2C(=O)N[C@H](c2ccc(OC)cc2)N3)C1`, the growth was 97.8%. In the case of `Cc1cn(C2CCCCC2)c(=O)[nH]c1=O`, the growth is 107%. Take `Clc1ccc(-c2nc(NCCc3ccccc3)nc3c(NCCc4ccccc4)cnn23)cc1`: the growth was 80%. On to `COc1ccc(-c2nnc(-c3ccc4c(c3)nc(-c3ccccc3)n4C3CCCCC3)o2)cc1`, for which the growth is 77.5%. In the case of `CCN(CC)CCCNC(=O)c1ccc(N)cc1` it was 100%.
